Source: PubChem BioAssay (NCI)
The panel holds about 83,000 compounds, 20% with a hit somewhere; the sample as a whole holds those more often.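 Single-dose data. Exposure time 48 hours. Values below 10 considered active.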 The source made the active and inactive calls.

These compounds were tested on MDA-MB-468 breast (assay: NCI-60 one-dose screen, 48 h (100 = growth as untreated, 0 = no growth, -100 = all killed)). Conditions: 10 µM unless noted.
For `COc1ccc(/C=c2\nc3n(-c4ccccc4)c4nc5c6c(sc5c(=N)n4n-3c2=O)CCCC6)cc1`, the growth was 90.1% (inactive). For `COc1ccc(C(=O)CCC(=O)O)cc1`, the growth was 48% (inactive). With `O=C(CNc1c(Cl)cccc1Cl)Nc1ccc(-c2nc3ccccc3s2)cc1` the growth was -7.4% (active). In the case of `O=C(CCC(C(=O)c1ccccc1)c1ccccc1)c1ccccc1` (stereo not given), the growth is reported as 35.9% (inactive). In the case of `O=C(CCNC(=O)c1nc(-c2ccccc2)n(-c2ccc(Cl)cc2)n1)NO`, the growth is reported as 107% (inactive). For `COc1ccc(C2c3sc4c(F)cccc4c3Oc3nc[nH]c(=O)c32)cc1` (stereo not given), the growth was 54.6% (inactive). In the case of `CC(=O)Oc1ccc(C(OC(C)=O)OC(C)=O)cc1`, the growth is reported as 109% (inactive). In the case of `CC1CCN(Cc2ccc(NC(=O)c3cc4ccc5cccnc5c4[nH]3)cc2)CC1`, the growth is reported as 21% (inactive). In the case of `C/C(=C\CCc1ccoc1)CC/C=C(\C)CCCC1COC(=O)C1` (stereo not given), the growth is reported as 97.4% (inactive). In the case of `Cn1cnc([N+](=O)[O-])c1S(=O)(=O)Oc1cccc2ccccc12`, the growth is reported as 58.9% (inactive). With `COc1cc(/C=C2\COc3ccc(-c4ccccc4)cc3C2=O)cc(OC)c1` the growth was 69.3% (inactive). In the case of `N#CCCc1c[nH]c2ccccc12`, the growth is reported as 94.5% (inactive). `C[C@@H]1C(=O)N(C[C@@H](Cc2ccccc2)NC(=O)OCc2ccccc2)[C@]1(Cc1ccccc1)C(=O)OCc1ccccc1` was tested, and the growth was 26.1% (inactive). With `NCc1c(O)ccc2ccccc12` the growth was 93.9% (inactive). `Nc1c(C(=O)Nc2cccc(Cl)c2)sc2ncc(Cl)cc12` was tested, and the growth was 95.3% (inactive). With `O=C(/C=C/c1sc(Cl)nc1Cl)c1ccc(Br)cc1` the growth was 63.2% (inactive). `COc1cc(CSc2nc3ccc(C)cc3c(=O)n2Cc2ccccc2)cc(OC)c1OC` was tested, and the growth was -25.1% (active). In the case of `OCCSc1ccc(Cl)cc1`, the growth is reported as 106% (inactive). `CC(=O)/C(=C/c1ccc(Br)cc1)C(=O)c1ccccc1` was tested, and the growth was 92.3% (inactive). With `CNC(=O)c1cccc(Cn2nc(C)c(NC(=O)c3ccc(COc4ccc(C(F)(F)F)cc4C)cc3)c2C)n1` the growth was 3.58% (active). `C[C@@H]1CC[C@@H]2[C@@H]1[C@H](OC(=O)/C=C/c1ccccc1)[C@]1(C3CCCCC3)C[C@@H](OC(=O)CO)[C@@]2(C)O1` was tested, and the growth was 74.1% (inactive). For `COc1cc(OC)cc(C2C3=C(COC3=O)Nc3cc(OC)ccc32)c1` (stereo not given), the growth was -8.19% (active). `CNc1cc2nc3cc(NC)c(C)cc3cc2cc1C` was tested, and the growth was -11.5% (active). `COc1cc(/C=C2\CCC/C(=C\c3cc(CN4CCCCC4)c(O)c(OC)c3)C2=O)cc(CN2CCCCC2)c1O` was tested, and the growth was 80.4% (inactive). For `CN1CCN(c2ccc(C(=O)Nc3n[nH]c4ccc(Cc5cc(F)cc(F)c5)cc34)c(NC3CCOCC3)c2)CC1`, the growth was -72.3% (active). With `COc1cc(-c2c3c(cn2S(=O)(=O)c2ccccc2)-c2nc(N)sc2CC3)cc(OC)c1OC` the growth was 23.4% (inactive). In the case of `O=C(N/N=C/C=C\c1ccccc1)C(=O)N/N=C/C=C/c1ccccc1`, the growth is reported as 105% (inactive). `N#CC1=CC2CN(Cc3ccccc3)C1C1C(=O)N(c3ccccc3)C(=O)C21` (stereo not given) was tested, and the growth was 93.8% (inactive). With `Oc1ccc(Cl)cc1CNc1nc2ccccc2[nH]1` the growth was 102% (inactive). With `C=CCn1c(SCC(=O)Nc2ccc(C(=O)/C=C/c3ccc(Cl)cc3)cc2)nnc1-c1ccc(Cl)cc1` the growth was 89% (inactive). For `CC1SC(c2ccccc2O)N(NC(=O)CCC(=O)c2nc3ncccc3[nH]2)C1=O` (stereo not given), the growth was 88.1% (inactive). With `OC(c1cc2cc(Cl)ccc2c2cc(C(F)(F)F)ccc12)C1CCCCN1` (stereo not given) the growth was -82.2% (active). For `COc1cc(/C=N/NC(=O)c2cn(C3CC3)c3c(OC)c(N4CC5CCCNC5C4)c(F)cc3c2=O)ccc1O` (stereo not given), the growth was 54.8% (inactive). With `Fc1ccc(-c2cc3nc(C(Cl)Cl)nc(-c4ccco4)n3n2)cc1` the growth was -43.6% (active). For `COc1cc(C[C@H]2COc3cc(O)cc(O)c3C2=O)ccc1O`, the growth was 26.2% (inactive). In the case of `O=C1/C=C/[C@@H](O)[C@@H]2C[C@@H](O)C[C@H]2/C=C/CCC[C@H](CCO)O1`, the growth is reported as -54.5% (active). `N#C/C(=C1C=C/C(=N/O)C(Cl)=C/1)c1ccc(Cl)cc1` was tested, and the growth was -8.37% (active). In the case of `CCN1C(=O)N(CC)C2SC(N/N=C/c3ccc(OC)cc3)=NC21` (stereo not given), the growth is reported as 32.2% (inactive). `COc1cccc(NC(=O)NCCNc2nccc(-c3c(-c4ccc(F)cc4)nc4sccn34)n2)c1` was tested, and the growth was 94.3% (inactive). With `COCCNC(C)=O` the growth was 96.1% (inactive).
